# Source: the supplement of paper PMC7801607
# What was measured:
# [1] = tested on: CHO; assay: % viability of CHO cells (MTT); higher = less toxic; details: 48 h
# Procedure, shortened: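 For 48 h, attached CHO cells (10^6 cells/well, 200 µL, seeded the night before) were kept in fresh medium carrying compound at 2 or 20 µM. A colorimetric tetrazolium (MTT) assay then gave survival as percent viability versus untreated cells.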
# [2] = tested on: HepG2-A16-CD81; assay: % inhibition of HepG2 viability (CellTiter-Glo); higher = more toxic; details: 5 µM;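 further: HepG2-A16-CD81 hepatoma cells plated as in the liver-stage assay but without sporozoites, with DMSO wells as negative and 25 µM puromycin as positive control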
# [3] = tested on: Plasmodium falciparum NF54 stage IV/V gametocytes; assay: % inhibition of gametocyte viability (PrestoBlue); higher = more inhibition; details: 48 h
# Procedure, shortened: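 Stage IV/V NF54 gametocytes at 2% gametocytaemia and 5% haematocrit (100 µL/well) were treated with compound at 1 or 5 µM and incubated for 48 h at 37 °C under stationary, hypoxic conditions. PrestoBlue (10 µL) was then added for 2 h, and fluorescence at 612 nm was read on 70 µL of transferred supernatant. Percent inhibition of gametocyte viability was normalised to vehicle and kill controls within one run.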
# [4] = tested on: Plasmodium falciparum NF54 asexual blood stage; assay: % inhibition of asexual blood stage proliferation (pLDH); higher = more inhibition; details: 72 h
# Procedure, shortened: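 Plasmodium falciparum NF54 ring-stage cultures (1% haematocrit, 2% parasitaemia) were incubated with compound at 2 or 20 µM for 72 h at 37 °C under 4% CO2, 3% O2 and 93% N2. Survival was read at 620 nm with the parasite lactate dehydrogenase assay. Results were reported as percent inhibition of asexual proliferation relative to controls.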
# [5] = tested on: Plasmodium falciparum NF54 stage IV/V gametocytes; assay: % inhibition of gametocyte viability (ATP bioluminescence); higher = more inhibition; details: 24 h
# Procedure, shortened: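 Stage IV/V NF54 gametocytes from density gradients (30,000 per well, 96-well plates) were incubated with compound at 1 or 5 µM for 24 h at 37 °C. A single run supplied percent inhibition of gametocyte viability, based on ATP measured with Promega BacTiter Glo and normalised to control wells.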
# [6] = tested on: Plasmodium falciparum NF54 stage IV/V gametocytes; assay: % inhibition of gametocyte viability (luciferase reporter); higher = more inhibition; details: 48 h
# Procedure, shortened: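 Percent inhibition came from luminescence and was normalised to controls in a single run. Gametocytes (stage IV/V, NF54-Pfs16-GFP-Luc line, 2% gametocytaemia, 2% haematocrit) were treated with compound at 1 or 5 µM and incubated for 48 h at 37 °C without agitation under hypoxia. Readings used 30 µL lysate with 30 µL Promega luciferin substrate on a GloMax-Multi+ reader, integrating for 10 s.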
Compound,% viability of CHO cells ([1]; 2 µM),% viability of CHO cells ([1]; 20 µM),% inhibition of HepG2 viability [2],% inhibition of gametocyte viability ([3]; 1 µM),% inhibition of gametocyte viability ([3]; 5 µM),% inhibition of asexual blood stage proliferation ([4]; 2 µM),% inhibition of asexual blood stage proliferation ([4]; 20 µM),% inhibition of gametocyte viability ([5]; 1 µM),% inhibition of gametocyte viability ([5]; 5 µM),% inhibition of gametocyte viability ([6]; 1 µM),% inhibition of gametocyte viability ([6]; 5 µM)
COc1c(F)c(F)cc2c(=O)c(C(=O)O)cn(C3CC3)c12,82.2%,80.7%,3.68%,16.8%,16.9%,20.8%,56.5%,< 0%,< 0%,< 0%,< 0%
OB1OCc2c1ccc(Cl)c2F,95.7%,101%,-0.44%,8.58%,< 0%,0.633%,36.7%,< 0%,< 0%,< 0%,< 0%
O[C@@](Cn1cnnn1)(c1ccc(F)cc1F)C(F)(F)c1ccc(-c2ccc(OCC(F)(F)F)cc2)cn1,92.3%,95.9%,13%,1.61%,22.4%,7.2%,82.5%,< 0%,25.9%,< 0%,3.57%
Cc1nc(N(C)C(=O)Cc2ccc(-c3ccccn3)cc2)sc1S(N)(=O)=O,85.2%,59.1%,-0.405%,20.7%,39.1%,-8.1%,-31.8%,4.11%,< 0%,17.6%,< 0%
COc1ccc(-n2cnc3cc(NCc4ccco4)ccc32)cc1,93.6%,94.6%,1.83%,< 0%,< 0%,29.7%,44.9%,2.7%,< 0%,< 0%,< 0%
c1ccc(-c2nnc3c4ccccc4c(N4CCNCC4)nn23)cc1,101%,91.4%,10.4%,27.8%,50.3%,3.14%,69.2%,< 0%,0.889%,< 0%,11.9%
CCCCCCCCCN1C[C@@H](O)[C@H](O)[C@@H](O)[C@@H]1CO,94.1%,58.9%,4.62%,< 0%,3.2%,38.4%,25.3%,< 0%,< 0%,2.02%,2.49%
C[C@@H](c1nc(-c2ccc(C#N)cc2)cs1)[C@](O)(Cn1cncn1)c1ccc(F)cc1F,92.5%,99.8%,3.07%,12.4%,15%,-2.05%,34.3%,2.16%,< 0%,< 0%,< 0%
Nc1nc(=O)c(Br)c(-c2cccc(Cl)c2)[nH]1,102%,109%,6.4%,9.16%,21%,18.2%,68.9%,4.05%,< 0%,< 0%,5.01%
C/C(=N\NC(=O)C1CC1c1ccccc1)c1ccc(NC(=O)c2ccco2)cc1 (stereo not given),101%,69.1%,-5.96%,< 0%,14.5%,18.8%,38.7%,3.34%,< 0%,< 0%,< 0%
CCCCCCC1c2ccc(O)cc2Oc2cc(O)ccc21,80.1%,49.3%,11.4%,5.99%,< 0%,-7.32%,12.9%,4.64%,15.4%,< 0%,< 0%
Cn1cc(NC(=O)c2cc(NC(=O)c3ccc(/C=C/c4cnc5ccccc5c4)cc3)cn2C)cc1C(=O)NCCN1CCOCC1,34.6%,14.9%,-5.82%,18.3%,55.1%,68.7%,94%,22.3%,15.5%,64.1%,67.1%
CC(C)N(c1cc(-c2ccccc2)sc1C(=O)O)C(=O)[C@H]1CC[C@H](C)CC1,91.8%,103%,-2.07%,18.3%,14.3%,28.8%,44.9%,4.36%,< 0%,4.34%,< 0%
O=C(c1cc(O)nc2ccccc12)N1CCN(c2ccccc2)CC1,95.9%,52.7%,-2.09%,< 0%,< 0%,24.8%,48.3%,4.72%,10.4%,< 0%,< 0%
CCc1ccc(C2CC(C(F)(F)F)n3ncc(C(=O)NCc4ccc(OC)cc4)c3N2)cc1 (stereo not given),83%,61.2%,8.05%,< 0%,34.6%,37.2%,67.7%,2.93%,4.83%,< 0%,6.49%
O=C1C=C(c2ccccc2)S(=O)(=O)c2ccccc21,91.6%,81.8%,-4.77%,53.4%,76%,-2.86%,54.4%,13.8%,83.4%,16%,85.4%
O=C(O)c1cc(-c2ccccc2)nc2ccccc12,114%,94%,-0.148%,< 0%,< 0%,27%,90.2%,1.38%,< 0%,1.7%,< 0%
CN(O)C(=O)c1cc2c(CN3CCC[C@H]3C(N)=O)cn(Cc3ccc(F)cc3)c2cn1,96%,119%,-5.55%,31.6%,30.7%,16.8%,52.7%,< 0%,< 0%,< 0%,< 0%
FC(F)(F)Oc1ccc(Nc2ccc3cccc(Cl)c3n2)cc1,101%,86.1%,0.506%,16.2%,< 0%,31%,98%,4.02%,< 0%,< 0%,< 0%
CC(C)(C)c1ccc(C(=O)NC(=O)N2CCCc3ccccc32)cc1,94.6%,101%,-0.159%,< 0%,< 0%,-6.14%,-5.88%,< 0%,< 0%,< 0%,< 0%

Compound,% viability of CHO cells ([1]; 2 µM),% viability of CHO cells ([1]; 20 µM),% inhibition of HepG2 viability [2],% inhibition of gametocyte viability ([3]; 1 µM),% inhibition of gametocyte viability ([3]; 5 µM),% inhibition of asexual blood stage proliferation ([4]; 2 µM),% inhibition of asexual blood stage proliferation ([4]; 20 µM),% inhibition of gametocyte viability ([5]; 1 µM),% inhibition of gametocyte viability ([5]; 5 µM),% inhibition of gametocyte viability ([6]; 1 µM),% inhibition of gametocyte viability ([6]; 5 µM)
NCC(=O)Nc1ccc(-n2nc(C(F)(F)F)cc2-c2ccc3c(ccc4ccccc43)c2)cc1,124%,64.1%,9.92%,22.9%,12.6%,1.4%,67.6%,31%,93.6%,< 0%,< 0%
Cc1c(N)cccc1Cn1ccc(OCCc2cccs2)cc1=O,240%,54.9%,5.54%,< 0%,< 0%,6.4%,22.2%,0.516%,< 0%,< 0%,< 0%
NC[C@H]1OB(O)c2c(OCCCO)cccc21,123%,109%,-3.46%,10.1%,< 0%,6.89%,18.5%,< 0%,< 0%,< 0%,2.44%
O=C(Nc1ccc(-c2ccccc2)cc1)C1=C(O)C(Cc2ccccc2)OC1=O (stereo not given),93.6%,90.4%,13.1%,< 0%,13.8%,39.5%,101%,< 0%,< 0%,< 0%,< 0%
Nc1nc(-c2ccccc2)nc2[nH]nc(Nc3ccc(C(F)(F)F)cc3)c12,80.5%,60.9%,-9.27%,15%,7.65%,20%,80.5%,< 0%,< 0%,< 0%,< 0%
COc1ccc(SC(=O)N[C@H](CCC(=O)O)C(=O)O)cc1,114%,122%,3.46%,< 0%,58.8%,58.1%,103%,< 0%,6.16%,23.9%,62.8%
CCOc1ccc(/C=N/NC(=O)C2CC2c2ccc(C(C)(C)C)cc2)cc1OCC (stereo not given),96.4%,63.6%,-8.74%,< 0%,1.6%,18.7%,37.8%,< 0%,< 0%,17.9%,< 0%
O=C(N[C@H](Cc1cccc2ccccc12)C(=O)NCCc1c[nH]cn1)C1Cc2ccccc2C1,95.1%,97.8%,0.483%,2.53%,32.6%,23%,81.3%,2.29%,1.33%,< 0%,2.07%
Nc1nc(F)nc2c1ncn2[C@H]1O[C@@H](CO)[C@H](O)[C@@H]1O,33.8%,4.44%,77.8%,21.2%,19.8%,67.3%,72.4%,11.1%,< 0%,4.93%,35.8%
O=C(NNC(=S)Nc1ccc(Cl)cc1)c1ccncc1,116%,76.6%,4.57%,6.58%,< 0%,3.73%,-4.99%,< 0%,< 0%,< 0%,< 0%
Cc1nc(Nc2ccc(F)cc2)nc(N2CCc3ccccc3C2C)c1C (stereo not given),103%,69.7%,8.08%,2.28%,4.43%,49.6%,73.1%,< 0%,43.7%,< 0%,< 0%
O=C(O)c1ccccc1Sc1ncnc2sc3c(c12)CCC3,103%,89.7%,4.01%,20%,18.3%,-19.5%,-13.7%,2.23%,< 0%,< 0%,< 0%
NC(=O)c1ccc(I)c([N+](=O)[O-])c1,110%,112%,14.3%,17.8%,30.4%,1.16%,51.2%,< 0%,< 0%,0.24%,< 0%
O=C(Nc1ccccc1C(=O)O)c1cccc(Oc2ccccc2)c1,113%,61%,6.41%,37.4%,5.84%,-5.74%,-12.5%,< 0%,< 0%,< 0%,< 0%
CCOCc1nc2c(N)nc3ccccc3c2n1CC(C)(C)O,84%,69.2%,8.2%,8.02%,14.8%,58%,77%,< 0%,< 0%,2.74%,5.55%
CCOc1ccc(C(=O)NCCc2ccccc2)cc1,119%,77.8%,1.88%,31.4%,70.5%,34%,76.1%,6.61%,< 0%,< 0%,64.1%
C[Si]1(C)CCN(Cc2cc(-c3ccc(Cl)cc3)n(-c3ccc(Cl)cc3)n2)CC1,108%,71.6%,5.65%,28.8%,68.7%,57%,59.2%,3.88%,81%,3.92%,31.2%
Cc1ccc(S(=O)(=O)Nc2cccc3cccnc23)cc1,76%,-0.468%,-5.32%,13.9%,< 0%,55%,103%,< 0%,47.3%,< 0%,5.04%
C[C@H](NC(=O)C(=O)Nc1ccccc1C(C)(C)C)C(=O)N[C@@H](CC(=O)O)C(=O)COc1c(F)c(F)cc(F)c1F,113%,63.6%,0.382%,< 0%,< 0%,31.7%,46.9%,< 0%,< 0%,1.5%,2.48%
COc1ccc2c(c1)cc(CNC(=O)c1cc3ccccc3o1)n2CC(=O)O,90.6%,111%,3.58%,< 0%,26%,-3.06%,7.62%,1.71%,< 0%,< 0%,< 0%
